Results on 43 sequences are retold here after paper PMC7819943, “Rice protein-binding microarrays: a tool to detect cis-acting elements near promoter regions in rice”.

The full ranking holds about 39,000 sequences; the median of “fluorescence intensity (a.u.)” is about 4,300, and the highest 2% start at about 39,000. The entries come from a sample that favours the highest values as a whole.

The target of this assay is T1, OsSMF1 (Oryza sativa, UniProt Q6ZLB0 1-436).
T1 sequence: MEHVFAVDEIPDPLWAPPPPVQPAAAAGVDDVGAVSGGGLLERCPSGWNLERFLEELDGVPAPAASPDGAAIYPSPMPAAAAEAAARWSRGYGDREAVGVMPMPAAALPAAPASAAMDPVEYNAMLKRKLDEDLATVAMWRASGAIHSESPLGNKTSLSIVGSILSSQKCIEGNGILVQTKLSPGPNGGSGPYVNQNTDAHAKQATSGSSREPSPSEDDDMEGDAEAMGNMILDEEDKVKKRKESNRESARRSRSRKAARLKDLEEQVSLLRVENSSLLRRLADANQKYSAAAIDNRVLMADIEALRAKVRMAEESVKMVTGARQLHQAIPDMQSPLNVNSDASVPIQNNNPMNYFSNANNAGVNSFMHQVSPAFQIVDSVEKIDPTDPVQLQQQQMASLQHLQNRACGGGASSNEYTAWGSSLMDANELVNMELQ
Description: protein-binding microarray (RPBM); PBS, 2% BSA, 51.3 ng/ul salmon testes DNA, 50 uM zinc acetate, 200 nM TF, 25 C, 1 h; high values mean tight binding. The conditions noted are these: protein: recombinant; tags: N-terminal polyhistidine and DsRed monomer fusion (pET32a); chain copies: 2; label: CyDye5-dUTP incorporated in the synthesized complementary strand; 3' TTTTT single-stranded linker to array surface; dsDNA, one strand shown. Put shortly: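 The binding signal is fluorescence intensity per feature, in arbitrary units, read on an Axon 4000B scanner. Polyhistidine- and DsRed-tagged transcription factors (N-terminal fusions) from E. coli BL21-CodonPlus were purified on Ni–NTA and applied at 200 nM for 1 h at 25 °C to a double-stranded, BSA-blocked custom Agilent array in buffer with 50 µM zinc acetate.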
Consider “CAGACAGACACAGAGAGATCGATATCAACATGCTTTAGTCCGGAGTCACCTAGTGCAG”, for which the binding signal was 3710 fluorescence intensity (a.u.). The result for “AGGAATGCATTTGTGGTGGGTGCAGGTGCGCGGGTGGCGACGGAGTCACCTAGTGCAG” reads 3340 fluorescence intensity (a.u.); that for “GAGCCGAGACTGAGAGAGAGATCGGCGCCGGCTGTGAACGCGGAGTCACCTAGTGCAG”, 48100 fluorescence intensity (a.u.). The result for “TTCCCGGTCTCTTATTATCCATATCATAAGTAAATTAGTTCGGAGTCACCTAGTGCAG” reads 7670 fluorescence intensity (a.u.); that for “ATAATGAAAATGAGAATTCATGCCAGCTCTGCAAAGTGGACGGAGTCACCTAGTGCAG”, 4780 fluorescence intensity (a.u.); that for “TGACCTAGCTAGCTACCTTTTCCCTCTTCCATCACATATACGGAGTCACCTAGTGCAG”, 3800 fluorescence intensity (a.u.).

Regarding “GAATAGTAACAATTAGTTTTGTGAATTTTGTGAAATACGCCGGAGTCACCTAGTGCAG”, the binding signal was 52300 fluorescence intensity (a.u.).

On to “CTCTCTTCCTCTCTCTCTCCTCCGCGTAGGATTTAGCCTGCGGAGTCACCTAGTGCAG”, for which the binding signal was 3880 fluorescence intensity (a.u.). For “CCTCTCCAGTACGCGTCGCCCCGCCACGTCAGCGACTGGCCGGAGTCACCTAGTGCAG”, the binding signal was 41600 fluorescence intensity (a.u.). The result for “GCAATCCCACGTTATCCATCACCCCACCGGGGAAGCCCAACGGAGTCACCTAGTGCAG” reads 3310 fluorescence intensity (a.u.); that for “ATACTATGTTAATTTGTCTGTGTCCTAATGACGCACCATACGGAGTCACCTAGTGCAG”, 4820 fluorescence intensity (a.u.). For “TATCAAATTATAGCGCAATTAGGCTCAAAAGATTCAGATTCGGAGTCACCTAGTGCAG” the value was 26600 fluorescence intensity (a.u.); for “ACACGGATCGAACCCCTCCTCCCCGCCACGTCACCGATCCCGGAGTCACCTAGTGCAG”, 38700 fluorescence intensity (a.u.). For “TTCCGGCATGCTCAACAATTGGTCCAGGTGTTTGTTCCAGCGGAGTCACCTAGTGCAG” the value was 42200 fluorescence intensity (a.u.); for “TGCAGCCGCCGACGCGGCGCGCCGACGCGATCTGAAACCCCGGAGTCACCTAGTGCAG”, 3940 fluorescence intensity (a.u.). Consider “AACATATTAGAATATCGGTCTTAAATTAAATCCCATATAACGGAGTCACCTAGTGCAG”, for which the binding signal was 29100 fluorescence intensity (a.u.). Consider “CAAGCTCATCAACTTCGTTCGGTCCAAGGTGCGTCAGGGTCGGAGTCACCTAGTGCAG”, for which the binding signal was 3180 fluorescence intensity (a.u.). Take “AGTTGTGATGTCGCCACGTTGGCGGCCGGCGACTGCGCCACGGAGTCACCTAGTGCAG”: the binding signal was 12000 fluorescence intensity (a.u.). For “TTCGCTAACGCCGCGCGTCACGTAGACACGTACTACTAGCCGGAGTCACCTAGTGCAG” the value was 49600 fluorescence intensity (a.u.); for “CTCTGTTCACTCCACCAAACTCCTTCGATTGATCAAATGACGGAGTCACCTAGTGCAG”, 47200 fluorescence intensity (a.u.).

For “TTGATGGCGATCTGCGAGGCCGTGCGGGTCACGGAGCGCGCGGAGTCACCTAGTGCAG”, the binding signal is 30900 fluorescence intensity (a.u.). As to “GATTCGTTGAATACCGTCATTATTGGTGGGTTATCATCATCGGAGTCACCTAGTGCAG”, the binding signal is 3490 fluorescence intensity (a.u.).

With “CGACGCGGCGGCGAAAAGTCGGCGAACTGCGGCGAGGTGGCGGAGTCACCTAGTGCAG”, the binding signal was 30100 fluorescence intensity (a.u.). The result for “TATGACATGTGGGCCAACTGCCAAGCAGCCTTACTTGACGCGGAGTCACCTAGTGCAG” reads 3360 fluorescence intensity (a.u.); that for “TTGTCCGATGTGGCAGTTGAGTCAGCATGAGACCCACGTACGGAGTCACCTAGTGCAG”, 14200 fluorescence intensity (a.u.); that for “TATATTCAATGCTATGTTTAATGAAACTAATTTGGATATTCGGAGTCACCTAGTGCAG”, 65100 fluorescence intensity (a.u.).

Consider “TCGCCGGGCTTCTCTACGAGTACCTCGTCATCCCGTCCACCGGAGTCACCTAGTGCAG”, for which the binding signal is 5700 fluorescence intensity (a.u.). “CATATCCTCAAGTAGAATTCAAATCCAGTCACATTGCCACCGGAGTCACCTAGTGCAG”: the binding signal was 4130 fluorescence intensity (a.u.). Regarding “AGCAAAGCTGCCAGAGCACGGCACAGCACACAGGTGACGGCGGAGTCACCTAGTGCAG”, the binding signal was 3450 fluorescence intensity (a.u.). On to “TCTGACTGCCTCCGTCACTCCGTGCCTCGTTGGGAGCAGCCGGAGTCACCTAGTGCAG”, for which the binding signal was 5300 fluorescence intensity (a.u.).

Turning to “ACCACCACCTCGGCATCTCCTCGTCCTCGAGCCCAATACTCGGAGTCACCTAGTGCAG”, the binding signal is 3660 fluorescence intensity (a.u.). For “GAGGTGTACCACTAAGTGTGTACGTGTATAGTGGGGCGTGCGGAGTCACCTAGTGCAG” the value was 7420 fluorescence intensity (a.u.). On to “CGCCATGGGCGAGGCGGTGAAGGGGCCAGTGGTGGTGACGCGGAGTCACCTAGTGCAG”, for which the binding signal is 4250 fluorescence intensity (a.u.). The result for “TACTATTAGGTATGTGGTATCCATAACCCTGACACATACCCGGAGTCACCTAGTGCAG” reads 3600 fluorescence intensity (a.u.). For “TTCAGATGTACAATTTTGCTGGATTACTAGTAGTTTTCTTCGGAGTCACCTAGTGCAG” the value was 17600 fluorescence intensity (a.u.); for “CCCGTCGTTGTCCACCCCGTCCCATTCCACGACCGTCGTCCGGAGTCACCTAGTGCAG”, 3390 fluorescence intensity (a.u.); for “AGCAGAGTGATCTCTGATGGTCACGGGCCGAGAAGGGAAGCGGAGTCACCTAGTGCAG”, 45700 fluorescence intensity (a.u.). For “TTTGGTTTCCGGCCAAACATTGCCACGCCTAACTTAAGGCCGGAGTCACCTAGTGCAG” the value was 5170 fluorescence intensity (a.u.); for “TCCAGATCTTGGCGCCGCCGGATCCCGTCAGTCTCCACAACGGAGTCACCTAGTGCAG”, 48300 fluorescence intensity (a.u.); for “AGATGTGATACATTAGCATTCTAGCACGGCGGTGGCATTGCGGAGTCACCTAGTGCAG”, 3250 fluorescence intensity (a.u.). Regarding “GGCCGCTGATCTACGTGGCGGCAGTTCGGTACAGGTGGTGCGGAGTCACCTAGTGCAG”, the binding signal is 10500 fluorescence intensity (a.u.). For “CTCCTCTTCCCTTCCCTTCTCTCTTTTCTTTTCTCTCACACGGAGTCACCTAGTGCAG” the value was 28600 fluorescence intensity (a.u.). The result for “CAACAAATTTAAATTTATAGACGTCACCATACTGAAGGCGCGGAGTCACCTAGTGCAG” reads 5460 fluorescence intensity (a.u.).
